Measurements reported in the supplement of paper PMC10600219.
In all, about 2,800 compounds were measured (“cell viability relative to vehicle”: median about 1.1, lowest 2% from about 0.19 on). For the sample, the lowest values were picked, then their nearest neighbours and some compounds at random.

Each molecule was assayed on NCI-H2228 parental (assay: cell viability relative to vehicle (fraction of vehicle); NCI-H2228 is an ALK-positive lung cancer line and DTP means drug-tolerant persister; higher = less growth inhibition). Settings: 100 nM; treatment time 6 days.
Method in brief: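 The 3114-agent TargetMol anti-cancer compound library was tested at 100 nM for 6 days on parental NCI-H2228 cells and on persister cells derived with 1000 nM of a targeted drug for 13 days. ATP readout by the CellTiter-Glo 3D Cell Viability Assay gave cell viability relative to DMSO vehicle-treated cells.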
`CO[C@@H](C)Cn1c(=O)n(C)c2cnc3ccc(-c4cncc(C(C)(C)O)c4)cc3c21` showed a cell viability of 0.412. Work on `O=C(O)c1c[nH]c2cc(Cl)c(-c3ccc(C4(O)CCC4)cc3)cc12` yielded a cell viability of 1.09. Work on `C/C=C1\NC(=O)[C@H]2CSSCC/C=C/[C@H](CC(=O)N[C@H](C(C)C)C(=O)N2)OC(=O)[C@H](C(C)C)NC1=O` [Romidepsin] yielded a cell viability of 0.0515. Molecule `CCN(CC)CCNc1ccc(C)c2sc3ccccc3c(=O)c12` [Lucanthone] has a cell viability of 0.956. For `COCC[n+]1c2c(n(Cc3cnccn3)c1C)C(=O)c1ccccc1C2=O`, the cell viability was 0.0796. `COc1ccc(S(=O)(=O)Nc2ccccc2C=Cc2ccncc2)cc1` showed a cell viability of 0.238. `C[C@@H]1O[C@@H](O[C@@H]2[C@@H](O)[C@H](OCCc3ccc(O)c(O)c3)O[C@H](CO)[C@H]2OC(=O)/C=C/c2ccc(O)c(O)c2)[C@H](O)[C@H](O)[C@H]1O` [Verbascoside] gave a cell viability of 1.03. `CN(C(=O)CNC(=O)/C=C/c1cccc(Cl)c1)C1CCS(=O)(=O)CC1` gave a cell viability of 0.834. `O=C(CNc1ccc2ccccc2c1)N/N=C/c1cc(Br)c(O)c(Br)c1O` gave a cell viability of 1.05. `COC(=O)C1=CO[C@@H](O[C@@H]2O[C@H](CO)[C@@H](O)[C@H](O)[C@H]2O)[C@H]2[C@@H]1[C@H](O)C[C@]2(C)OC(C)=O` [8-O-Acetylshanzhiside methyl ester] was tested, and the cell viability was 0.898. With `OCC1(O)COc2cc(O)ccc2-c2cc(O)c(O)cc2C1` (centres undefined) [Protosappanin B] the cell viability was 1.04. With `O=c1cc(-c2ccc(O)c(-c3c(O)cc(O)c4c(=O)cc(-c5ccc(O)cc5)oc34)c2)oc2cc(O)cc(O)c12` [Amentoflavone] the cell viability was 1.08. `C[C@H]1O[C@@H](O[C@H]2CC[C@@]3(C)[C@@H](CC[C@]4(C)[C@@H]3C=C[C@]35OC[C@@]6(CCC(C)(C)C[C@H]63)[C@@H](O)C[C@]54C)[C@]2(C)CO)[C@H](O)[C@@H](O[C@@H]2O[C@H](CO)[C@@H](O)[C@H](O)[C@H]2O)[C@H]1O` [Saikosaponin A] was tested, and the cell viability was 1.11. In the case of `C/C1=C/CC[C@H](C)C(=O)C[C@@H](C(C)C)C(=O)C1` [Curdione], the cell viability is reported as 1.07. With `NCCNc1ccc(NCCN)c2c1C(=O)c1ccncc1C2=O` [Pixantrone dimaleate] the cell viability was 0.405. In the case of `O=C1c2c(O)ccc(O)c2C(=O)c2c(NCCNCCO)ccc(NCCNCCO)c21` [Mitoxantrone], the cell viability is reported as 0.132. With `O=C1c2cccc(O)c2C(=O)c2c(O)cccc21` [Antrapurol] the cell viability was 1.06. Work on `COc1ccc(S(=O)(=O)N[C@@H](CNc2nc(C)nc(N3CCC(c4ccc5c(n4)NCCC5)CC3)c2C)C(=O)O)cc1` yielded a cell viability of 0.705. Work on `COc1ccc2c(c1)C(c1ccc(F)cc1)=C(CN1CCCC1)CO2` yielded a cell viability of 1.1. For `COc1cc2ncnc(Nc3ccc(O)cc3)c2cc1OC`, the cell viability was 1.02. Work on `CO[C@H]1C(=O)[C@]2(C)[C@@H](OC)C[C@H]3OC[C@@]3(OC(C)=O)[C@H]2[C@H](OC(=O)c2ccccc2)[C@]2(O)C[C@H](OC(=O)[C@H](O)[C@@H](NC(=O)OC(C)(C)C)c3ccccc3)C(C)=C1C2(C)C` [Cabazitaxel] yielded a cell viability of 0.2. For `CC(=O)O[C@@]12CO[C@@H]1C[C@H](O)[C@@]1(C)C(=O)[C@H](O)C3=C(C)[C@@H](OC(=O)[C@H](O)[C@@H](NC(=O)OC(C)(C)C)c4ccccc4)C[C@@](O)([C@@H](OC(=O)c4ccccc4)[C@H]21)C3(C)C` [Docetaxel], the cell viability was 0.118. Work on `CC(=O)O[C@@]12CO[C@@H]1C[C@H](O)[C@@]1(C)C(=O)[C@H](O)C3=C(C)[C@@H](OC(=O)[C@H](O)[C@@H](NC(=O)OC(C)(C)C)c4ccccc4)C[C@@](O)([C@@H](OC(=O)c4ccccc4)[C@H]21)C3(C)C` [Docetaxel trihydrate] yielded a cell viability of 0.154. For `CC(=O)O[C@H]1C(=O)[C@@]2(C)[C@H]([C@H](OC(=O)c3ccccc3)[C@]3(O)C[C@H](OC(=O)[C@H](O)[C@@H](NC(=O)c4ccccc4)c4ccccc4)C(C)=C1C3(C)C)[C@]1(OC(C)=O)CO[C@@H]1C[C@@H]2O` [Paclitaxel], the cell viability was 0.128. `CC(C)NCC(O)COc1ccc(COCCOC(C)C)cc1` (racemic) [(±)-Bisoprolol hemifumarate] showed a cell viability of 1.14. `CC(C)(O)[C@H]1CC[C@H](Nc2ccc3ncc(-c4cccc(C(F)(F)F)c4)n3n2)CC1` showed a cell viability of 0.928. In the case of `COc1cc2c(c(OC)c1OC)-c1c(cc(OC)c(OC)c1OC)CC(C)C(C)C2` (centres undefined) [Schizandrin A], the cell viability is reported as 1.11. Work on `CC(C)c1c(-c2ccccc2)nc2c(C#N)c[nH]n2c1=O` yielded a cell viability of 1.1. `COC(=O)C[C@](O)(CCCC(C)(C)O)C(=O)O[C@@H]1C(OC)=C[C@]23CCCN2CCc2cc4c(cc2[C@H]13)OCO4` [Homoharringtonine] showed a cell viability of 0.162. Molecule `COc1c2c(cc3oc(CO[C@@H]4O[C@H](CO)[C@@H](O)[C@H](O)[C@H]4O)cc(=O)c13)O[C@H](C(C)(C)O)C2` [Cimifugin beta-D-glucopyranoside] has a cell viability of 1.09. `C=C[C@H]1[C@H](O[C@@H]2O[C@H](CO)[C@@H](O)[C@H](O)[C@H]2O)OC=C2C(=O)OCC[C@]21O` [Swertiamarin] gave a cell viability of 1.11. `CCCCCCCCCCCCCCCC(=O)O` [Palmitic acid] gave a cell viability of 1.02. For `O=C1O[C@H]2[C@@H]3OC(=O)c4cc(O)c(O)c(O)c4-c4c(cc(O)c(O)c4O)C(=O)OC[C@H]2O[C@@H](OC(=O)c2cc(O)c(O)c(O)c2)[C@@H]3OC(=O)c2cc(O)c(O)c3c2[C@@H]2C1=CC(=O)[C@](O)(O3)C2(O)O` [Geraniin], the cell viability was 0.981. In the case of `COc1cc(N2CCC(N3CCN(C)CC3)CC2)ccc1Nc1ncc(Cl)c(-c2c[nH]c3ccccc23)n1`, the cell viability is reported as 0.358. `COc1cc(C(C)C)c(Oc2cnc(N)nc2N)cc1I` showed a cell viability of 1.16. `C/C(=C\c1csc(C)n1)[C@@H]1C[C@@H]2O[C@]2(C)CCC[C@H](C)[C@H](O)[C@@H](C)C(=O)C(C)(C)[C@@H](O)CC(=O)N1` [Ixabepilone] gave a cell viability of 0.119. `C[C@H](CCC(=O)NCC(=O)O)[C@H]1CC[C@H]2[C@@H]3[C@H](O)C[C@@H]4C[C@H](O)CC[C@]4(C)[C@H]3CC[C@]12C` [Glycochenodeoxycholic Acid] gave a cell viability of 1.02. Work on `CC(=O)OC(C)C(C)C(=O)OCC12C3CC(C)(C)[C@H](O[C@@H]1C[C@]1(C)C3=CCC3C4(C)CCC(O[C@@H]5O[C@H](C(=O)O)[C@@H](O[C@H]6O[C@H](CO)[C@@H](O)[C@H](O)[C@H]6O)[C@H](O)[C@H]5O[C@@H]5OC[C@@H](O)[C@H](O)[C@H]5O)[C@](C)(CO)C4CCC31C)C2O` (some centres undefined) [Sodium Aescinate] yielded a cell viability of 1.1. Work on `O=S(=O)(CCC(F)=C(F)F)c1ncc(Cl)s1` [Fluensulfone] yielded a cell viability of 1.07.
